Results published in PubChem BioAssay (EPA / NIEHS).
Activity calls are given as the source filed them. Rule for the calls: active = hit-call score of the fitted dose curve at least 0.9, where 1 is the maximum; inactive = score below 0.9.

Assay: Tanguay_ZF_120hpf_ANY: Oregon State University Tanguay Lab 120 Hour Post-fertilization zebrafish Assay for Any Mortality and Malformation (AID 2284404)
Procedure, shortened: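 Dechorionated Tropical 5D wild-type embryos, one per well from 6 hpf, static exposure in sealed, dark plates at 28C until 120 hpf, 0.64% DMSO final. Brightfield scoring of mortality and malformations as binary presence/absence, pooling 13 morphology endpoints.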
In the case of OCC(F)(F)OC(F)(F)C(F)(F)OC(F)(F)C(F)(F)OC(F)(F)CO, the AC50 is reported as 18 µM (active). In the case of OCC(F)(F)OC(F)(F)C(F)(F)OC(F)(F)C(F)(F)OC(F)(F)F, the outcome is reported as “inactive”. In the case of FC(F)(F)C(F)(C(F)(F)F)C(F)(F)C(F)(F)CC1CO1 (centres undefined), the outcome is reported as “inactive”. For O=C(O)C(F)(F)C(F)(F)C(=O)O, the outcome was “inactive”. For NC(=O)C(F)(F)C(F)(F)F, the outcome was “inactive”. With COC(=O)C(F)(F)C(F)(F)OC(F)(C(F)(F)F)C(F)(F)OC(F)=C(F)F (centres undefined) the AC50 was 22.2 µM (active). For O=S(=O)(F)C(F)(F)C(F)(F)C(F)(F)C(F)(F)C(F)(F)C(F)(F)C(F)(F)C(F)(F)F, the outcome was “inactive”. With O=C(O)C(F)(F)OC(F)(F)C(F)(F)OC(F)(F)F the outcome was “inactive”. For O=C(O)C=CC(F)(C(F)(F)F)C(F)(F)F, the outcome was “inactive”. In the case of CC(O)C(F)(F)C(F)(F)F (centres undefined), the outcome is reported as “inactive”. With O=C(O)C(F)(F)OC(F)(F)C(F)(F)OC(F)(F)C(=O)O the outcome was “inactive”. For OCC(F)(F)OC(F)(F)C(F)(F)OC(F)(F)CO, the outcome was “inactive”. In the case of O=C(O)C(F)(OC(F)(F)C(F)(F)C(F)(F)F)C(F)(F)F (centres undefined), the outcome is reported as “inactive”. For C=CC(=O)OCC(F)(F)C(F)F, the AC50 was 23.3 µM (active).
